# PubChem BioAssay
# Inconclusive results are not listed. Active and inactive are the calls of the source.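 Rule for the calls, unless noted: active = viability increase at or above a cutoff of the median across tested compounds plus 3 SD (cut at about 8.5% in these data, passing the limit was not always enough); inconclusive = some gains above the cutoff, reason not given; inactive = the rest.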
# What was measured:
# [1] = reducers of endogenous Her2 protein level, primary screen, SKBR3 breast tumor cells, AlphaScreen, ATP viability (AID 461;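 active = Her2 level under about 52% in both replicate screens, with viability over 70% of control, limit read from the data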;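 for Her2 level: lower value means less Her2 protein in the cells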;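 for viability: percent of carrier control wells set as 100% viability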); details: 18-24 h, measured here: SKBR3 viability, ATP luminescence, at 10 µM
# [2] = molecular target: Receptor tyrosine-protein kinase erbB-2 (Homo sapiens) (UniProt P04626); assay: as above; details: 18-24 h, at 10 µM, stronger effect = lower value
# Receptor tyrosine-protein kinase erbB-2 (Homo sapiens), sequence (P04626 whole entry, looked up): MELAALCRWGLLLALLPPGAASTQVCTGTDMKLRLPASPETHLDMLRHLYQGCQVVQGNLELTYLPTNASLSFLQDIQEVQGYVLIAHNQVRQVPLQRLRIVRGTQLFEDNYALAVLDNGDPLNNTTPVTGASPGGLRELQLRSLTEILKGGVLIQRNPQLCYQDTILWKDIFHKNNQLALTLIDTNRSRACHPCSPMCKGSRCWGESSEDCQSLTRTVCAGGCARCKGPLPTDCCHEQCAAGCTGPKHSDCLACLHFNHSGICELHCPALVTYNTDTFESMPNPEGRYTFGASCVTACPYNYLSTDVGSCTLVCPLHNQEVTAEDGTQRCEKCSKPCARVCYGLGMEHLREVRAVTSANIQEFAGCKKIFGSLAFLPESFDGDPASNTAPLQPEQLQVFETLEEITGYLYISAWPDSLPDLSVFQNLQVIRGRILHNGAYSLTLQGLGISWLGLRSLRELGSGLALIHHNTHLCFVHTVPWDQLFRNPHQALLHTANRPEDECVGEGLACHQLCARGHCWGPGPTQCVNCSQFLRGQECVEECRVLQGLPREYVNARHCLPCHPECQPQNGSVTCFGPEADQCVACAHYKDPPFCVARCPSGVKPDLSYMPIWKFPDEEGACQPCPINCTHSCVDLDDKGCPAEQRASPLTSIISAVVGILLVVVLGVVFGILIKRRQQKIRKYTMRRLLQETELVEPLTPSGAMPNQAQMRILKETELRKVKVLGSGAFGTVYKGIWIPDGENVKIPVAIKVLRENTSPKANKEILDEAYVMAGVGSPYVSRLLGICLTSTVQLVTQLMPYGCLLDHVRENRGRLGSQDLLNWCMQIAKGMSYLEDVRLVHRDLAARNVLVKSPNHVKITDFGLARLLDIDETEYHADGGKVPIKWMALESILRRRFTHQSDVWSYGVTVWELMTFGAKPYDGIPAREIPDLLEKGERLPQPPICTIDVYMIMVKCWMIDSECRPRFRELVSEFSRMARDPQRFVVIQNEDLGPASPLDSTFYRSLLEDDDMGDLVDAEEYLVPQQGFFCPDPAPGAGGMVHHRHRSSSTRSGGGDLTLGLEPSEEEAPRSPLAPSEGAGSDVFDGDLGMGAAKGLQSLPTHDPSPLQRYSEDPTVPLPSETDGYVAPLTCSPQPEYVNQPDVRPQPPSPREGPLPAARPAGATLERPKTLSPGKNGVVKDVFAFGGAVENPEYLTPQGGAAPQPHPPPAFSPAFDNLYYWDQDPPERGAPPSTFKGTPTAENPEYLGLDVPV
# [3] = SK-BR-3 cell growth inhibitors, pilot screen, 24 h, human (AID 572;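 active = viability at or below 10% of carrier control in both of two separate runs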;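 note: compound exposure lasted between 18 and 24 h rather than exactly 24 h; 100% = carrier-treated control wells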); details: SK-BR-3 viability, CellTiter-Glo luminescence, at 10 µM, stronger effect = lower value
# [4] = HUVEC growth inhibition – cell-based, human, primary screen (AID 575;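 active = viability at or below 30% in both replicate assays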;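 note: 100% = median of untreated cell wells with 0.1% DMSO on each plate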); details: HUVEC proliferation, CellTiter-Glo luminescence, 72 h; at 10 µM; stronger effect = lower value
# [5] = growth inhibitors of H69AR lung tumor, primary screen, human, duplicate replicates (AID 580;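 active = viability at or under a set limit in both replicates, limit being median viability minus 3 SD, cut at about 48% in these data, passing the limit was not always enough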;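 note: 100% = mean luminescence of untreated wells and 0% = no signal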); details: H69AR lung tumor cells viability, ATP luminescence, 72 h; at 10 µM; stronger effect = lower value
# [6] = reversal of MRP1-mediated doxorubicin resistance, pilot screen, H69AR cells, doxorubicin co-treatment (AID 601;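 active = viability loss from added drug above about 55%, and viability with drug at most 40%, in both replicates, limit read from the data, passing the limit was not always enough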); details: CellTiter-Glo, 72 h, at 10 µM; for differential viability (reversal): stronger effect = higher value
# [7] = 384-well plate pilot, post-Golgi transport modulator project, inhibition of yeast transport mutant growth (AID 636; in the data active = inhibition above about 31%); details: absorbance 615 nm, about 18 h, stronger effect = higher value
# [8] = growth suppression of yeast trafficking mutant, preliminary HTS, modulators of trafficking downstream of Golgi apparatus project, 1536-format plate, OD 615 nm (AID 637; in the data active = inhibition above about 30%); details: yeast transport mutant growth, absorbance 615 nm, 18 h; stronger effect = higher value
# [9] = OD615 S. cerevisiae growth inhibition, permissive medium, pilot counter-assay, permissive growth control for S. cerevisiae lifespan shortening project (AID 705;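 active = growth inhibition above 25% in both replicates, a cutoff set 3 SD above the mean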); details: OD615, 24 h, at 10 µM, stronger effect = higher value
# [10] = Restrictive medium S. cerevisiae growth inhibition, OD615, pilot screen of yeast lifespan reduction project, restrictive growth control (AID 706;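 active = growth inhibition above a set limit, 3 SD over mean compound inhibition, in both replicates, cut at about 43% in these data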;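 note: modified DeaD lifespan yeast strain shifted to restrictive glucose medium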); details: OD615, 48 h, at 10 µM, stronger effect = higher value
# [11] = viability gain of MRP-1-high H69AR cells under doxorubicin, pilot screen, MRP-1 activator project, CellTiter-Glo, duplicate (AID 807); details: H69AR viability with doxorubicin, CellTiter-Glo luminescence; at 10 µM; stronger effect = higher value;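 note: compound pretreatment 18-22 h then 72 h combined with doxorubicin; 0% = doxorubicin alone and 100% = vehicle without doxorubicin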
# [12] = growth suppression of beta-catenin knockout HCT116, pilot screen, human colon tumor cells (AID 823;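 active = cell viability at or below a set limit in both duplicate runs, the limit being the all-compound median minus 4 SD, cut at about 23% in these data, passing the limit was not always enough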;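 note: 0% = wells killed by 20 µM Hyamine and 100% = untreated DMSO cell wells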); details: CellTiter-Glo, 60 h, at 10 µM, stronger effect = lower value
# [13] = growth suppression of PTEN-deleted HCT116, pilot screen, cell-based, HCT116 clonal line, CellTiter-Glo (AID 824;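 active = viability at or below 27.92% in each of two runs, the all-compound median minus 4 SD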;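 note: 0% = 20 µM Hyamine control and 100% = vehicle cell control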); details: 60 h, at 10 µM, stronger effect = lower value
# [14] = inhibitors of the yeast RAM network, pilot screen, dse1pr::URA3 reporter, 5-FOA selection (AID 869;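 active = inhibition over a set limit, the all-compound mean plus 3 SD, in both replicate runs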;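 note: 0% = DMSO wells with no growth and 100% = 10 µM 1-NA-PP1 with full growth; RAM network block rescues cells from 5-FOA so hits raise OD615 growth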); details: S. cerevisiae dse1pr::URA3 5-FOA growth, OD615, 2 d; at 10 µM; stronger effect = higher value; strain carries analog-sensitive mutant Cbk1 kinase
# [15] = RAM signaling pathway blockade in yeast – S. cerevisiae, Pdr1DBD-CYC8 efflux-inhibited sensitized strain, primary screen (AID 1298;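 active = RAM network inhibition above 8.4% in each of two replicates, 3 SD over the compound average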;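 note: 0% = DMSO untreated cells without growth and 100% = 10 µM 1-NA-PP1 full growth; higher means more yeast growth rescued from 5-FOA killing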); details: S. cerevisiae cbk1-as DSE1-URA3 strain, 5-FOA growth OD615, 2 d; at 50 µM; stronger effect = higher value
# [16] = H69AR cells + 2 uM doxorubicin, measured here: viability with 2 uM doxorubicin, stronger effect = lower value
# [17] = H69AR cells, compound alone cytotoxicity
SMILES,viability [1],Her2 level [2],viability [3],viability [4],viability [5],differential viability (reversal) ([6]; H69AR cells + 2 uM doxorubicin),"viability [6, 16]","viability [6, 17]",inhibition [7],inhibition [8],growth inhibition [9],growth inhibition [10],viability increase [11],viability [12],viability [13],inhibition [14],RAM network inhibition [15]
COc1ccc(NC(=O)C2CCCN2S(=O)(=O)c2cccc3cccnc23)c(OC)c1 (stereo not drawn),96%,106% (inactive),96% (inactive),90.5% (inactive),95% (inactive),-0.87% (inactive),95.9%,95%,91.4% (active),84.7% (active),98.5% (active),95.7% (active),-2.76% (inactive),91.6% (inactive),84.3% (inactive),0.91% (inactive),-1.73% (inactive)
CCOC(=O)CN1CC23C=CC(O2)C(C(=O)Nc2ccc(OCC)cc2)C3C1=O (stereo not drawn),100%,96% (inactive),100% (inactive),102% (inactive),96.4% (inactive),7.16% (inactive),89.2%,96.4%,-4.53% (inactive),0.49% (inactive),17% (inactive),13.4% (inactive),-0.57% (inactive),112% (inactive),105% (inactive),2.22% (inactive),0.21% (inactive)
O=C(Nc1cccc(Cl)c1)N1CCN(Cc2ccccc2)CC1,98.5%,99% (inactive),98.5% (inactive),103% (inactive),84.2% (inactive),5.49% (inactive),78.7%,84.2%,-6% (inactive),-0.49% (inactive),-4.47% (inactive),-8.27% (inactive),-1.11% (inactive),92.1% (inactive),86.4% (inactive),1.24% (inactive),3.81% (inactive)
CC1CCN(C(=O)CSc2nc3c(cnn3-c3ccccc3)c(=O)[nH]2)CC1,82.5%,92% (inactive),82.5% (inactive),72.1% (inactive),72% (inactive),7.54% (inactive),64.4%,72%,-0.64% (inactive),1.67% (inactive),-6.1% (inactive),-4.26% (inactive),-3.8% (inactive),98.3% (inactive),91.1% (inactive),1.47% (inactive),6.5% (inactive)
O=C(NCCSc1c[nH]c2ccccc12)c1ccco1,112%,93.5% (inactive),112% (inactive),64.5% (inactive),65.1% (inactive),-25.6% (inactive),90.6%,65.1%,-4.8% (inactive),0% (inactive),-5% (inactive),-2.81% (inactive),-6.06% (inactive),102% (inactive),91.6% (inactive),1.83% (inactive),0.88% (inactive)
CCn1c(SCC(=O)Nc2cccc(C)c2)nc2c(c1=O)SC(C)C2 (stereo not drawn),90%,88% (inactive),90% (inactive),99% (inactive),76.7% (inactive),3.39% (inactive),73.3%,76.7%,-3.07% (inactive),-0.67% (inactive),-3.52% (inactive),-4.62% (inactive),-3.09% (inactive),95.1% (inactive),88.9% (inactive),2.52% (inactive),10.2% (inactive)
O=C(NCCN1C(=O)C2C3C=CC(C3)C2C1=O)N1CCOCC1 (stereo not drawn),89.5%,106% (inactive),89.5% (inactive),90.2% (inactive),93.7% (inactive),4.75% (inactive),88.9%,93.7%,0.67% (inactive),-2.5% (inactive),-8.54% (inactive),8.98% (inactive),-1.43% (inactive),105% (inactive),94.9% (inactive),1.08% (inactive),0.73% (inactive)
O=C(c1ccc2nc(N3CCOCC3)sc2c1)N1CCCC1,94%,96% (inactive),94% (inactive),93.6% (inactive),108% (inactive),18.8% (inactive),89.4%,108%,-1.41% (inactive),9.17% (inactive),-2.18% (inactive),-7.76% (inactive),-2.73% (inactive),99.1% (inactive),95.4% (inactive),-0.14% (inactive),1.02% (inactive)
Cc1cccc(OCCNC(=O)c2ncn[nH]2)c1,100%,108% (inactive),100% (inactive),92.5% (inactive),91.9% (inactive),3.36% (inactive),88.5%,91.9%,0% (inactive),-5.17% (inactive),-12.5% (inactive),-4.79% (inactive),0.64% (inactive),94.2% (inactive),99.7% (inactive),1.01% (inactive),-0.32% (inactive)
